Source: PubChem BioAssay (NCATS)
Records with an inconclusive call do not appear. Where a call stands in place of a potency, no number is given. Activity calls are given as the source filed them. The call rests on the fitted dose curve; in most records, active means well fitted inhibition curve with a large enough effect; inconclusive means small, poorly fitted or top-dose-only effect; inactive means flat fitted curve, though single readings scatter.

Each compound was assayed against Calcium and integrin-binding protein 1 (Homo sapiens) (UniProt Q99828) (assay: Primary qHTS for Identification of Calcium Integrin Binding Protein 1 (CIB1) Competitor (AID 1508620;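 further: GST tagged CIB1 binding a fluorescein labelled alphaIIb integrin peptide tracer; top concentration of the series differs between compounds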)). Conditions: CIB1-GST / FITC-alphaIIb peptide fluorescence polarization; series mostly up to 114 µM.
In short: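 Fluorescence polarization competition: CIB1-GST (1 uM final) preincubated with compound 15 min at room temperature, then FITC-labeled alphaIIb peptide (100 nM final) added for another 15 min. Polarization read at Ex 480/Em 540.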

Sequence of Calcium and integrin-binding protein 1 (Homo sapiens) (Q99828 whole entry, looked up): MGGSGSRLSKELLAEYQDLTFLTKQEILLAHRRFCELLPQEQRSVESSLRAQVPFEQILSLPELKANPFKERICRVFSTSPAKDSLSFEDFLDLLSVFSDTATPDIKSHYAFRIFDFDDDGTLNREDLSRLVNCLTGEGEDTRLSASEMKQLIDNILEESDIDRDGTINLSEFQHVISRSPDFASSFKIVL

Compound	Potency
CCCCN(C)C(=O)Cn1nc(-c2ccc(F)cc2)ccc1=O	inactive
COc1ccc(NC(=O)c2cnn3c(C)cc(C)nc23)cc1OC	inactive
Cn1ncc2ccc(-c3ccc4ncnc(NCc5cccs5)c4c3)cc21	inactive
O=C(CSc1nc2ccccc2[nH]1)N1CCOCC1	inactive
C=CCNc1oc(C2CCCC2)nc1C#N	inactive
COc1ccccc1C1N=C(Nc2nc3ccccc3o2)NC2=C1C(=O)CCC2 (stereo not given)	inactive
c1ccc(CNc2nc(-c3cccs3)nc3ccccc23)cc1	inactive
O=C(Nc1cccc2c1cnn2-c1ccc(F)cc1)c1ccccn1	inactive
COc1ccc(OC2=NS(=O)(=O)c3ccccc32)cc1	inactive
O=C(O)c1ccc2c(c1)C(=O)N([C@H](Cc1c3ccccc3cc3ccccc13)C(=O)O)C2=O	inactive
O=S(=O)(c1ccc2c(c1)OCCO2)N1CCN(S(=O)(=O)c2cccc(Cl)c2F)CC1	inactive
COc1cc(NC(=O)C(OC(=O)CNC(=O)c2ccccc2)c2ccccc2)c(OC)cc1Cl (stereo not given)	inactive
Cc1cc(NS(=O)(=O)c2ccc(NC(=O)CCc3ccc(Cl)c(Cl)c3)cc2)no1	inactive
COc1cc(O)c(C(CC(=O)N2CCCC(C(=O)N3CCCCC3)C2)c2ccc3c(c2)OCO3)c(OC)c1 (stereo not given)	inactive
COc1ccc(OC)c(NC(=O)C(OC(=O)CNC(=O)c2ccccc2)c2ccccc2)c1 (stereo not given)	inactive
Cc1ccnc(NC(=S)N2CCNCC2)c1	inactive
O=[S+]([O-])(Nc1ccccc1)c1ccc(NCc2ccc(Cl)cc2O)cc1	inactive
CC(C)(C)c1ccc(C[C@H](C(=O)O)N2C(=O)c3ccc(C(=O)O)cc3C2=O)cc1	inactive
N#Cc1ccc(NS(=O)(=O)c2ccc3c(c2)CCC(=O)N3)cc1	inactive
Cc1cc(C)nc(NC(=S)N2CCN(c3cnccn3)CC2)c1	inactive

Compound	Potency
COc1cc(OC)cc(-c2csc(N3CCC(C(N)=O)CC3)n2)c1	inactive
O=C1CCc2cc(S(=O)(=O)Nc3cc(F)cc(Cl)c3)c(F)cc2N1	inactive
C/C=C\C1=CCCC1Nc1ncnc2ccc(-c3c(C)noc3C)cc12 (stereo not given)	inactive
C/C(=C\c1ccc2c(c1)OCCO2)C1Nc2cccc3cccc(c23)N1	inactive
S=P(c1ccccc1)(c1ccccc1)c1nc(CCCc2ccccc2)n2ccccc12	inactive
Cc1cccc(-n2cnc3cc(C(=O)N4CCCC(C(C)C)C4)ccc32)c1 (stereo not given)	inactive
Cc1cnc(-c2ccccc2OC(C)C)nc1NCc1ccc(-n2ccnn2)cc1	inactive
CC(C)(C)OC(=O)N1CCN(c2ccc(NCc3ccc(-c4ccc(C#N)cc4)s3)cc2)CC1	inactive
COc1ccc(C2c3c(nc(CCCc4ccccc4)[nH]c3=O)Oc3ccc4ccccc4c32)cc1OC (stereo not given)	inactive
COc1cc(C2Nc3ccccc3C(=O)N2Cc2ccccc2)ccc1OCc1ccc(NC(C)=O)cc1 (stereo not given)	inactive
N#Cc1c(-c2ccc(-c3ccccc3)cc2)no[n+]1[O-]	inactive
O=C(NCc1ccccc1)n1cc(P(=S)(c2ccccc2)c2ccccc2)c2ccccc21	inactive
Cc1cc2c(s1)c(C#N)c(C(=O)NCc1ccccc1F)n2C	inactive
c1csc(CNc2ncnc3ccc(-c4ccc5c(c4)OCCO5)cc23)c1	inactive
CC1=C(C(=O)NC2CCCCC2)C(c2ccccc2Br)N=C(Nc2nc3ccccc3o2)N1 (stereo not given)	inactive
Clc1ccccc1-c1ccc2ncnc(NCc3ccc4c(c3)OCO4)c2c1	inactive
Cc1ccc(OCCn2c(CCNC(=O)c3cccnc3)nc3ccccc32)cc1	inactive
Cc1nnc(CN(C)c2ncnc3ccc(-c4ccc5c(c4)OCO5)cc23)o1	inactive
O=C1CCCC2=C1C(c1[nH]ncc1Cl)NC(=NCCc1ccccc1)N2 (stereo not given)	inactive
COc1ccc(OC)c(C2=Nn3c(nnc3-c3cccc(OC)c3OC)SC2)c1	inactive
